Source: PubChem BioAssay
Rows were chosen to be rich in hits. Some 2.6% of all compounds tested hit in one or more screens of this group.
PABP polyA inh: PABP-poly(A) binding inhibition; P11940; PABP-poly(A) RNA binding, fluorescence polarization; calls only at 35 µM; 290,000 tested, 1% active;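 also: calls also rest on retests at 20 µM and on dose response follow-up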
PABP1 MLLE inh: blocks PAM2 peptide binding to the PABP1 MLLE domain; inhibition, % at 20 µM; AID 588489; P11940; 360,000 tested, 0.36% active; GST-MLLE / FITC-PAM2 fluorescence polarization; in the data active = inhibition above about 35%, passing the limit was not always enough
AI-2 QS mod: modulators of Vibrio harveyi AI-2 quorum sensing system; Vibrio harveyi JMH597 AI-2 luminescence/OD600 ratio, 9 h; stronger effect = lower value; strain lacks LuxN and CqsS sensors; 0 = neutral-control median; activity change, % at 7.5 µM; 300,000 tested, 0.4% active; AID 2094; in the data active = activity change below about -75%, passing the limit was not always enough; inconclusive = no clear call, values can overlap the other calls;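 also: luminescence divided by OD600 gain over 9 h not by final OD600 alone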
PHOSPHO1 block: PHOSPHO1 (human) inhibition. Q8TCT1. inhibition, % at 13.3 µM. 290,000 tested, 1.1% active. AID 1565. recombinant PHOSPHO1, absorbance phosphatase assay; in the data active = inhibition above about 60%
Target sequence (Q8TCT1 whole entry, looked up): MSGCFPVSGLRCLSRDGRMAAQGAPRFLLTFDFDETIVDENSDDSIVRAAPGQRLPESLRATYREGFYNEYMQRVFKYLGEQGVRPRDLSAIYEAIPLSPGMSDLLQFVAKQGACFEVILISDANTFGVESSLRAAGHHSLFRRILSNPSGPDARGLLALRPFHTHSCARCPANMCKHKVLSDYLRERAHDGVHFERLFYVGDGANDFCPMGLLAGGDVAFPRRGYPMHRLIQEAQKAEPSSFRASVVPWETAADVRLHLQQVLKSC
eIF4H FP inh: inhibitors of RNA binding by human eIF4H; Q15056; eIF4H fluorescence polarization binding assay; inhibition, % at 35 µM; 290,000 tested, 0.94% active; AID 2012;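 also: calls also rest on retests at 20 µM and on dose response follow-up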
ABCB6 inh 2: blocks the human ABCB6 transporter | 360,000 tested, 0.19% active | Q9NP58 | fluorescence ratio to DMSO, % at 10 µM | K562-ABCB6 porphyrin accumulation, flow cytometry, 1 h; stronger effect = lower value | AID 602162;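 active = fluorescence ratio to DMSO below 75%, the collection mean minus 3 SD; inconclusive = too few cells collected in the well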;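 also: signal is porphyrin accumulated inside mitochondria; lower ratio means ABCB6 inhibition with less porphyrin fluorescence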
JMH597 growth: retest Vibrio harveyi JMH597 growth inhibition. growth inhibition, % at 7.5 µM. 750 tested, 1% active. OD600 absorbance, 9 h; lacks LuxN and CqsS sensors. shares compounds with AI-2 QS mod;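 active = every replicate shows growth inhibition above 50%; inconclusive = at least half, but not all, replicates pass that cutoff; inactive = fewer than half of replicates pass it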
BB721 const-QS lum: retest counter-screen: luminescence loss in constitutive-on quorum sensing strain BB721. shares compounds with AI-2 QS mod. Vibrio harveyi BB721 luminescence, 9 h. inhibition, % at 7.5 µM. 750 tested, 95% active. AID 2727;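 active = inhibition above about 80% in every replicate, not just on average, limit read from the data; inconclusive = at least half of replicates past the limit, but not all; inactive = fewer than half of replicates past the limit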
BB721 growth: retest: blocks Vibrio harveyi BB721 growth; shares compounds with AI-2 QS mod; OD600 absorbance, 9 h; growth inhibition, % at 7.5 µM; 750 tested, 3% active;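 active = every replicate shows growth inhibition above 50%; inconclusive = at least half but not all replicates above 50% inhibition; inactive = under half of replicates above 50% inhibition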
JMH597 AI-2 mod: Vibrio harveyi AI-2 signaling luminescence modulation – JMH597 strain, confirmation. shares compounds with AI-2 QS mod. Vibrio harveyi JMH597 AI-2 quorum sensing luminescence, 9 h; luxN and CqsS knockout, AI-2 only. inhibition, % at 7.5 µM. 750 tested, 97% active. AID 2736;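 active = every replicate shows more than 75% inhibition of signal versus neutral control wells; inconclusive = half to three quarters of replicates exceed 75% inhibition; inactive = fewer than half of replicates exceed 75% inhibition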
Large screens that a line does not name were inactive (follow-up assays come after a bar, where shown). Unless noted, no rule for the calls is given here.

O=C(COC(=O)CN1C(=O)c2ccccc2C1=O)Nc1ccccc1C(F)(F)F	none (no result: PABP polyA inh, AI-2 QS mod, PHOSPHO1 block, eIF4H FP inh)
CCCCn1nnnc1C(c1ccccc1)N1CCN(c2cccc(C(F)(F)F)n2)CC1 (centres undefined)	none (no result: PABP polyA inh, PABP1 MLLE inh, AI-2 QS mod, PHOSPHO1 block, eIF4H FP inh)
COc1ccc(N=C2SCC(c3ccccc3)=NN2C)cc1	AI-2 QS mod -87 | JMH597 growth inactive | BB721 const-QS lum 90 | BB721 growth inactive | JMH597 AI-2 mod 95
O=C(CN1C(=O)S/C(=C/c2cccnc2)C1=O)N1CCOCC1	none
COc1ccc(NC(=O)CN2C(=O)NC(C)(c3ccccc3)C2=O)cc1Cl (centres undefined)	AI-2 QS mod -95 | JMH597 growth inactive | BB721 const-QS lum 96 | BB721 growth inactive | JMH597 AI-2 mod 98
CC1(c2ccccc2)NC(=O)N(CC(=O)Nc2ccc3c(c2)OCO3)C1=O (centres undefined)	AI-2 QS mod -95 | JMH597 growth inactive | BB721 const-QS lum 96 | BB721 growth inactive | JMH597 AI-2 mod 98
Nc1nc2ccccc2n1S(=O)(=O)c1ccc(Cl)cc1	none (no result: PABP polyA inh, AI-2 QS mod, PHOSPHO1 block, eIF4H FP inh)
O=C(CNC(=O)c1ccncc1)N/N=C/c1ccc(Br)cc1	AI-2 QS mod inconclusive | JMH597 growth inactive | BB721 const-QS lum 95 | BB721 growth inactive | JMH597 AI-2 mod 94
C[C@@H]1COc2cc(N3CC[C@H](O)C3)ccc2S(=O)(=O)N1	none (no result: PABP polyA inh, PABP1 MLLE inh, AI-2 QS mod, PHOSPHO1 block, eIF4H FP inh)
C(=C\c1nc(-c2ccccc2)no1)/c1ccccc1	AI-2 QS mod -88 | JMH597 growth inactive | BB721 const-QS lum 95 | BB721 growth inactive | JMH597 AI-2 mod 96
CCN(CC)c1nc2ccccc2nc1C(C#N)C(=O)NCCCOC (centres undefined)	none
CC(C)(C)c1cc(OC(=O)c2ccccc2F)ccc1O	AI-2 QS mod -86 | JMH597 growth inactive | BB721 const-QS lum 97 | BB721 growth inactive | JMH597 AI-2 mod 97
CC(C)CC1(C)NC(=O)N(CC(=O)Nc2ccc3c(c2)CCC3)C1=O (centres undefined)	AI-2 QS mod -85 | JMH597 growth inactive | BB721 const-QS lum 90 | BB721 growth inactive | JMH597 AI-2 mod 94
Cc1cc(C(=O)NNC(=O)Nc2cccc(C(F)(F)F)c2)no1	AI-2 QS mod -90 | JMH597 growth inactive | BB721 const-QS lum 98 | BB721 growth inactive | JMH597 AI-2 mod 98
Cc1cn([C@H]2C[C@H](O)[C@@H](CCC(=O)NCc3cccc4ccccc34)O2)c(=O)[nH]c1=O	none (no result: PABP polyA inh, AI-2 QS mod, PHOSPHO1 block, eIF4H FP inh)
COc1ccc([C@H]2C[C@@H](n3cc(-c4ccc(F)cc4)nn3)[C@H](O)CN2C(=O)C2CCCCC2)cc1	none (no result: PABP polyA inh, AI-2 QS mod, PHOSPHO1 block, eIF4H FP inh)
CCCCNC(=O)C(NC(=O)c1ccc(=O)[nH]c1)C(=O)c1ccccc1 (centres undefined)	none (no result: PABP polyA inh, AI-2 QS mod, PHOSPHO1 block, eIF4H FP inh)
CSc1ccc(NC(=O)C2(C)CCN2C(=O)Cc2ccc(C(C)(C)C)cc2)cc1 (centres undefined)	none (no result: PABP polyA inh, AI-2 QS mod, PHOSPHO1 block, eIF4H FP inh)
COCCNC(=O)C1(C)CCCN(C(=O)c2ccccc2OC(F)(F)F)C1 (centres undefined)	none (no result: PABP polyA inh, AI-2 QS mod, PHOSPHO1 block, eIF4H FP inh)
COc1cc(C(O)c2nc(-c3ccccc3OC)cs2)ccc1F (centres undefined)	none (no result: PABP polyA inh, AI-2 QS mod, PHOSPHO1 block, eIF4H FP inh)
CC(C)c1ccc(C(=O)N2CCCCC2c2cc(C(=O)Nc3ccncc3)no2)cc1 (centres undefined)	none (no result: PABP polyA inh, AI-2 QS mod, PHOSPHO1 block, eIF4H FP inh)
O=C(CN1C(=O)NC2(CCc3ccccc32)C1=O)Nc1ccc(N2CCOCC2)cc1 (centres undefined)	AI-2 QS mod -89 | JMH597 growth inactive | BB721 const-QS lum 88 | BB721 growth inactive | JMH597 AI-2 mod 93
O=c1cc(CSc2nnc(NC3CCCCC3)s2)nc2sccn12	none
COc1ccc(S(=O)(=O)c2nnn(-c3cccc(Cl)c3)c2N)cc1	AI-2 QS mod inconclusive | JMH597 growth inactive | BB721 const-QS lum 99 | BB721 growth inactive | JMH597 AI-2 mod 100
Cc1ccc(NC(=O)Cn2nnc3ccccc3c2=O)cc1	AI-2 QS mod -84 | JMH597 growth inactive | BB721 const-QS lum 97 | BB721 growth inactive | JMH597 AI-2 mod 98
COC(=O)CCC(=O)Nc1ccc(S(=O)(=O)Nc2cc(OC)nc(OC)n2)cc1	none
O=C1NC[C@@H](CCCCN2C[C@H](Cc3ccccc3)N(CC3CCCCC3)C(=O)C2=O)N(CC2CCCCC2)C1=O	none (no result: PABP polyA inh, PABP1 MLLE inh, AI-2 QS mod, PHOSPHO1 block, eIF4H FP inh)
CC1(c2ccc(OC(F)F)cc2)NC(=O)N(CC(=O)Nc2ccc3c(c2)OCO3)C1=O (centres undefined)	AI-2 QS mod -94 | JMH597 growth inactive | BB721 const-QS lum 96 | BB721 growth inactive | JMH597 AI-2 mod 97
COC(=O)/C=C/C(=O)Nc1cccc(C(F)(F)F)c1	AI-2 QS mod -89 | JMH597 growth inactive | BB721 const-QS lum 87 | BB721 growth inactive | JMH597 AI-2 mod 87
CCc1nc2c(OCc3ccccc3C)cccn2c1N(C)C(=O)c1ccco1	none (no result: PABP polyA inh, AI-2 QS mod, PHOSPHO1 block, eIF4H FP inh)
O=C1NC(c2cccc3ccccc23)Nc2ccccc21 (centres undefined)	none (no result: PABP polyA inh, AI-2 QS mod, PHOSPHO1 block, eIF4H FP inh)
Cc1ccc(NC(=O)Cn2nnc3ccccc3c2=O)cc1C	AI-2 QS mod -93 | JMH597 growth inactive | BB721 const-QS lum 99 | BB721 growth inactive | JMH597 AI-2 mod 99
CCOC(=O)c1sc(NC(=O)c2cc(-c3ccc(C)cc3)nc3ccccc23)c(C#N)c1C	none
O=C(Cc1ccccc1F)Nc1ccc(SC(F)F)cc1	AI-2 QS mod -83 | JMH597 growth inactive | BB721 const-QS lum 94 | BB721 growth inactive | JMH597 AI-2 mod 94
Cc1ccc(/C=N/NC(=O)CNC(=O)c2cccs2)cc1	AI-2 QS mod -90, PHOSPHO1 block 66 | JMH597 growth inactive | BB721 const-QS lum 97 | BB721 growth inactive | JMH597 AI-2 mod 97
O=C(Cn1nnc2ccccc2c1=O)Nc1ccc(S(=O)(=O)N2CCOCC2)cc1	AI-2 QS mod -97 | JMH597 growth inactive | BB721 const-QS lum 99 | BB721 growth inactive | JMH597 AI-2 mod 100
CC1(c2ccc(Cl)cc2)NC(=O)N(CC(=O)Nc2ccc(F)cc2)C1=O (centres undefined)	AI-2 QS mod -78 | JMH597 growth inactive | BB721 const-QS lum 86 | BB721 growth inactive | JMH597 AI-2 mod 89
Cc1cc(=O)oc2cc(NC(=O)CN3C(=O)NC(C)(c4ccccc4)C3=O)ccc12 (centres undefined)	AI-2 QS mod -84 (no result: PABP polyA inh, PHOSPHO1 block, eIF4H FP inh) | JMH597 growth inactive | BB721 const-QS lum 86 | BB721 growth inactive | JMH597 AI-2 mod 91
COc1ccccc1C(O)c1ncc(-c2cccc(C(F)(F)F)c2)[nH]1 (centres undefined)	none (no result: PABP polyA inh, AI-2 QS mod, PHOSPHO1 block, eIF4H FP inh)
CC(C)c1ccc(NC(=O)COC(=O)Cn2cnc3c2c(=O)n(C)c(=O)n3C)cc1	none (no result: PABP polyA inh, AI-2 QS mod, PHOSPHO1 block, eIF4H FP inh)
